The assay is described as follows: chemical genetic growth profiling, strain panel (AID 1159580).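 Also: tested at 20 µM; growth read once vehicle control cultures reached saturation at 30 °C; 1 = growth at the plate median or of vehicle wells.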 The settings on record: S. cerevisiae deletion strains, growth OD.

SMILES strings stand for the structures. In all, about 5,500 compounds went through this assay and about 2,000 (36%) were called active. About 18% were inconclusive and are not listed. The list shows a part of the results. A number with no mark means an inactive call. Rule as the data show it: active = normalized growth mostly below about 0.91 (no sharp cut-off); inconclusive = no clear call, values can overlap the other calls; inactive = mostly above about 0.92.

Regarding `N.N.N.N.N.N.N.N.N.N.N.N.N.N.O.O.[Ru+4].[Ru+5].[Ru+5]`, the normalized growth is, setting by setting: (locus YAL040C, strain CLN3, stronger effect = lower value) 0.206 (active); (locus YDR363W, strain ESC2, stronger effect = lower value) 0.323 (active); (locus YER002W, strain NOP16, stronger effect = lower value) 0.155 (active); (locus YGR078C, strain PAC10, stronger effect = lower value) 0.158 (active); (locus YGR229C, strain SMI1, stronger effect = lower value) 0.151 (active); (locus YJR075W, strain HOC1, stronger effect = lower value) 0.115 (active). In addition, the normalized growth is 0.993 (locus YMR263W, strain SAP30, stronger effect = lower value); 0.218 (active) (locus YMR307W, strain GAS1, stronger effect = lower value); 0.194 (active) (locus YNL128W, strain TEP1, stronger effect = lower value); 0.193 (active) (locus YNL153C, strain GIM3, stronger effect = lower value); 0.175 (active) (locus YNL175C, strain NOP13, stronger effect = lower value); 0.154 (active) (locus YNL197C, strain WHI3, stronger effect = lower value). The normalized growth runs as follows: (locus YNL224C, strain SQS1, stronger effect = lower value) 0.173 (active); (locus YOR083W, strain WHI5 (second series), stronger effect = lower value) 0.167 (active).

Source of the values: PubChem BioAssay AID1159580 (chemical genetic matrix, 2015).
